# Bioassay records: PubChem BioAssay, National Center for Advancing Translational Sciences (NCATS)
# Luciferase inh – blocks purified firefly luciferase enzyme activity. hit rate 2.5% among 76,000. Potency, µM (highest dose often 115 µM), hits mostly inhibitors. P08659. purified P. pyralis luciferase, luminescence, biochemical; also: nearly all actives have a fitted effect of over 65% in size
#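 Luminescence read by CCD imager after adding enzyme (10nM final) to wells holding compound, titrated in qHTS. Substrates 10uM each D-luciferin and ATP; buffer 50mM Tris acetate pH 7.5, 10mM Mg acetate, Tween-20, BSA.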
# 3T3 cytotox – kills NIH 3T3 cells; hit rate 4.3% among 94,000; AID 1345082; Potency, µM (top dose mostly 96.7 µM), most hits filed as inhibitors; NIH 3T3 viability, CellTiter-Glo ATP luminescence, 48-72 h; also: nearly all actives have a fitted effect of over 55% in size
#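 Cytotoxicity was measured by CellTiter-Glo ATP luminescence after 48 or 72 h compound exposure at 37 °C. Mouse NIH 3T3 fibroblasts were seeded at 400 cells/well and dosed by 23 nL pin transfer.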
# NPR1 antag – antagonists of human natriuretic peptide receptor Npr1; P16066; HEK293 hNpr1 GloSensor cGMP, ANP-stimulated luminescence; Potency, µM (top dose mostly 46.3 µM), hits mostly inhibitors; hit rate 1.6% among 76,000; AID 1347048; calls by dose curve; also: nearly all actives have a fitted effect of over 60% in size
# Target sequence (P16066 whole entry, looked up): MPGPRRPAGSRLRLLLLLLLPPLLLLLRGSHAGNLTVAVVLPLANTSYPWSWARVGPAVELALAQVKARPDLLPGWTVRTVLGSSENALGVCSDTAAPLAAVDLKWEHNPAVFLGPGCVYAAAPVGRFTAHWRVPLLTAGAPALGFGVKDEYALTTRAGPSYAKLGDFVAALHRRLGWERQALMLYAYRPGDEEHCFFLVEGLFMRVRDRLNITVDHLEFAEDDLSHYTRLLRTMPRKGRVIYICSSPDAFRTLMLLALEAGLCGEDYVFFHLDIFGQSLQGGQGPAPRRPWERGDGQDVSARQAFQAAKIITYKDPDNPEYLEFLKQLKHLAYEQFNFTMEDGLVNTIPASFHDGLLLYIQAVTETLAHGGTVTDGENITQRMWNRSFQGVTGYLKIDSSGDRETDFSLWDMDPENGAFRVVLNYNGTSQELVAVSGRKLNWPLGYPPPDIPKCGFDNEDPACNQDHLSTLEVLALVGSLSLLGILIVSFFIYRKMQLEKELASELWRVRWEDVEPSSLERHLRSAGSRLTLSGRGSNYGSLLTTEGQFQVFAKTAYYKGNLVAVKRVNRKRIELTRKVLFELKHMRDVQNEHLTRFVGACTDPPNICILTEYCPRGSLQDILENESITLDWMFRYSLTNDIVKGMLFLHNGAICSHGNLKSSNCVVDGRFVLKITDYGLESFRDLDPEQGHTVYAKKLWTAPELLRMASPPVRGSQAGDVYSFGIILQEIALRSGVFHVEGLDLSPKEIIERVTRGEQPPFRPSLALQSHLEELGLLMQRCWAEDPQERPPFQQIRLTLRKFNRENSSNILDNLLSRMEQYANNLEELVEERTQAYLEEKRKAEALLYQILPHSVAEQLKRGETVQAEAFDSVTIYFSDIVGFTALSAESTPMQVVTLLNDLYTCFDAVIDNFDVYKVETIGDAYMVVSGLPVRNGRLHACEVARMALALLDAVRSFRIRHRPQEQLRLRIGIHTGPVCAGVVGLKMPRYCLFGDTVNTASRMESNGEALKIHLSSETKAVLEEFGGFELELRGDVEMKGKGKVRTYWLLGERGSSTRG
#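 HEK293 cells stably expressing human Npr1 and cGMP GloSensor pGS-40F, loaded 2 h with 2% GloSensor reagent, given compound 30 min at room temperature. Luminescence read before and 20 min after 0.1 nM hNppA.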
# HEK293 tox – HEK 293 cell cytotoxicity. HEK 293 viability, ATP luminescence (CellTiter-Glo), 48-72 h. Potency, µM (titrated, usually from 115 µM), hits mostly inhibitors. hit rate 6.6% among 94,000; also: nearly all actives have a fitted effect of over 60% in size
#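 Cytotoxicity was scored by loss of ATP-coupled luminescence (CellTiter-Glo) in HEK 293 cells. Compound treatment ran 48 or 72 hr at 37 degree Celsius, 5% CO2, 95% humidity.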
# GPT2 inhibitor – inhibitors of human GPT2 alanine aminotransferase; Recombinant GPT2, coupled pyruvate oxidase/HRP Amplex Red fluorescence; Potency, µM (series often up to 57.7 µM), usual class: inhibitors; AID 1671188; hit rate 0.25% among 100,000; also: nearly all actives have a fitted effect of over 60% in size
#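 Recombinant GPT2 (10ng/uL) with 250uM a-KG and 2mM L-alanine, 30 min at room temperature, in HEPES pH 7.5 buffer. Pyruvate detected by pyruvate oxidase/HRP/Amplex Red fluorescence after 30 min in the dark; AOA (50uM) as positive control.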
# Numbers stand for hits; . = inactive; ? = inconclusive; / = not tested or not shown; [ ] = dose if it differs, or a comment. Only some compounds are listed: those with a hit (about 10% of all), similar ones and a draw of the others. Unless noted, calls follow the shape of the dose curve; as a rule, active = well fitted curve in the direction sought with a large enough effect; inconclusive = small, poorly fitted or top-dose-only effect, or another doubt; inactive = no such curve, though single readings can be large; an effect the other way counts as inactive or inconclusive.
SMILES,Luciferase inh,3T3 cytotox,NPR1 antag,HEK293 tox,GPT2 inhibitor
CC(C(=O)NCCc1ccccc1)N1C(=O)COc2ccc(C(=O)COc3ccc(Cl)cc3)cc21 (stereo unspecified),.,?,.,44.7µM,.
O=C(c1ccc(F)cc1)N1CCN(CCn2nc3n(c2=O)CCCC3)CC1,/,.,/,.,/
Cn1ncc2c(C(=O)NCC3CC3)cc(-c3ccsc3)nc21,/,89.1µM,/,?,.
Cc1oc2c(c1C(=O)N1CCCCCC1)CN(Cc1cccc(F)c1)CC2,.,?,.,?,.
Cc1ccc(-c2cc(C(=O)N3CCC(c4nc(C5CCOCC5)no4)C3)c3ccccc3n2)cc1C (stereo unspecified),0.32µM,?,?,11µM,.
COCCCNC(=O)c1nc2cccnc2n(C2CC2)c1=O,/,.,/,.,.
C=CCNC(=O)c1coc(COc2ccc3c(c2)C(c2ccc(C)cc2)N(C(=O)C2CC2)CC3)n1 (stereo unspecified),.,?,.,?,.
O=c1cc(-c2cccnc2)oc2c(-c3cn[nH]c3)nccc12,.,8.9µM,.,.,.
CC(C)(C)c1ccc(-n2ncc3c2CCCC3NC(=O)c2c[nH]c(=O)[nH]c2=O)cc1 (stereo unspecified),?,?,8.91µM,31.6µM,.[11.5 µM]
Cc1ccccc1NC(=O)C1CCc2nc(N3CCN(C(=O)C(C)C)CC3)sc2C1 (stereo unspecified),.,35.5µM,.,10µM,.
Cc1ccccc1NC(=O)Cn1c(-c2cccc(Cl)c2)nc(C)c(CCO)c1=O,.,?,.,?,.
Cc1ccccc1C(=O)NC1CCN(c2cc(-c3ccc(Cl)cc3)[nH]n2)C1 (stereo unspecified),.,40µM,.,?,.
O=C(Nc1cccc(Cl)c1)c1ccc2nnc(-c3ccc(Cl)cc3)n2c1,/,45µM,/,40µM,.
CCC(C)NC(=O)CCN(CC)C(=O)c1cc(C)oc1C (stereo unspecified),.,.,.,.,.
COc1ccccc1-c1cc(NCC2CCOCC2)c2onc(C)c2n1,.,.,.,?,.
Cc1ccsc1-c1nc(C2CC(=O)N(C3CCCCC3)C2)no1 (stereo unspecified),.,.,.,79.4µM,.
COc1ccccc1-c1[nH]nc2ncc(C(=O)N3CCC(c4ccccc4)CC3)nc12,.,?,?,?,.
O=C(c1nc2c(o1)CCN(Cc1ccc3c(c1)CCO3)CC2)N1CCOCC1,.,.,.,?,.
NC(=O)Cc1c[nH]c2ncc(-c3cccc(C(F)(F)F)c3)cc12,.,31.6µM,.,?,.
CCCn1ccnc1CN1CCCC12CCN(c1ccc(C(F)(F)F)cn1)CC2,.,?,.,35.5µM,?
O=C(c1ccccc1F)N1CCC(N2CC3(CCCC3)C2c2ccccc2)CC1 (stereo unspecified),/,?,/,?,.
CC(=O)Nc1ccc(S(=O)(=O)N[C@H]2CO[C@H]3[C@@H]2OC[C@@H]3Nc2nccc(C(C)(C)C)n2)cc1,?,?,16µM,?,.
CN1Cc2ccc(Nc3ccccc3)nc2C(C)(C(=O)NCc2ccc3c(c2)OCO3)C1 (stereo unspecified),.,50µM,.,79µM,?
CN(C)C(=O)c1cc(-c2ccccc2C(F)(F)F)nc2c1cnn2C,/,.,/,.,/
COc1ccc2nc(C[C@@H]3C[C@@H](C(C)C)[C@H](CNCc4ccc(NC(C)=O)cc4)C=C3C)[nH]c2c1,.,40µM,.,?,.
SMILES,Luciferase inh,3T3 cytotox,NPR1 antag,HEK293 tox,GPT2 inhibitor
CCOc1cccc(CN2CCc3c(c(CN(C(C)=O)c4ccccc4)nn3C)C2)c1O,/,.,/,.,.
O=C1NC(=NC2CCCC2)C2(CCCN(CC3CCCCC3)C2)N1c1cc(F)cc(F)c1 (stereo unspecified),/,28.2µM,/,35.5µM,?
O=c1[nH]c(C2CCCN(Cc3cccc(-c4ccc(F)cc4F)c3)C2)nc2ccc(F)cc12 (stereo unspecified),.,?,?,40µM,.
CN(C)CCNC(=O)Cc1c[nH]c2ncc(-c3ccccc3)cc12,.,?,.,112µM,.
O=C(C1CC1)N1CCC(Cc2nc(C3CCOCC3)no2)CC1,.,.,.,.,.
CCCCNC(=O)c1ccc2c(c1)n(Cc1ccc(F)cc1)c(=O)c1ccnn12,.,?,.,?,.
CN(C)Cc1cc(C[C@@H]2C[C@H](N(Cc3ccco3)Cc3ccco3)C2(C)C)no1,.,79µM,.,71µM,.
Cc1noc(C)c1S(=O)(=O)N[C@@H]1C[C@H](Cn2cc(-c3cccnc3)nn2)[C@@H](O)[C@H]1O,.,22.4µM,.,39.8µM,.
COc1ccc(C(=O)N2CCC3(CC2)CC(CN2CCOCC2)N(C)C3)cc1F (stereo unspecified),/,.,/,.,.
O=C(C1CCCN1[S+](=O)([O-])c1ccccc1)N1CCC(N2CCCC2=O)CC1 (stereo unspecified),/,.,/,.,.
O=C(NCc1cccc(F)c1)C1CCN(C(=O)c2ncn3c2COC(c2ccccc2)C3)CC1 (stereo unspecified),5.01µM,.,.,?,.
CNC(=O)CCn1ncc2cc(OCc3ccccc3-c3cccnc3)ccc21,.,?,.,?,.
CCOC(=O)C1CCN(C(=O)c2ccc3oc(-c4ccnc(Cl)c4)nc3c2)CC1,/,.,/,.,.
COCCNC(=O)C(C)[C@@H]1CC[C@@]2(C)CC[C@H](NC(=O)c3cnccn3)[C@@H](C)[C@@H]2[C@H]1O (stereo partly specified),.,.,.,.,.
Cc1nn2c(c1-c1ccccc1[S+](C)(=O)[O-])N(Cc1ccccc1)CCC2,.,10µM,.,?,.
COc1ccc(-c2cnc3[nH]cc(CC(=O)NCCc4ccccn4)c3c2)cc1,.,?,.,.,.
COc1ccccc1-c1ccnc(-c2nnc(C)n2Cc2ccncc2)c1,.,56.2µM,.,.,?
COc1cc(C)ccc1OCC(=O)c1ccc2c(c1)N(CC(=O)N1CCCC1)C(=O)CO2,.,.,.,?,.
COc1cc(NC(=O)c2cc3c(N4CCCC4)nc(C)cn3n2)cc(OC)c1OC,.,?,.,44.7µM,.
O=c1cc(N2CCOCC2)oc2c(-c3ccccc3Oc3ccccc3)nccc12,.,?,.,?,.
O=C(NCc1ccc(F)cc1)C1CCCN(c2nccc(Nc3ccccc3F)n2)C1 (stereo unspecified),/,28.2µM,/,?,.
